Source: ChEMBL document CHEMBL1961873, “Compounds: GSK PKIS; Assays: Nanosyn kinase panel” (2012)
Where “and” joins values, the source holds several entries; their conditions need not be identical. Equal entries are not always repeated.

Columns and labels:
[1] = target: T1, Serine/threonine-protein kinase D2 (Homo sapiens) (UniProt Q9BZL6); details: at 1 µM;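 further: mean value of PRKD2 inhibition, from the GSK PKIS screening panel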
T1 sequence (whole entry): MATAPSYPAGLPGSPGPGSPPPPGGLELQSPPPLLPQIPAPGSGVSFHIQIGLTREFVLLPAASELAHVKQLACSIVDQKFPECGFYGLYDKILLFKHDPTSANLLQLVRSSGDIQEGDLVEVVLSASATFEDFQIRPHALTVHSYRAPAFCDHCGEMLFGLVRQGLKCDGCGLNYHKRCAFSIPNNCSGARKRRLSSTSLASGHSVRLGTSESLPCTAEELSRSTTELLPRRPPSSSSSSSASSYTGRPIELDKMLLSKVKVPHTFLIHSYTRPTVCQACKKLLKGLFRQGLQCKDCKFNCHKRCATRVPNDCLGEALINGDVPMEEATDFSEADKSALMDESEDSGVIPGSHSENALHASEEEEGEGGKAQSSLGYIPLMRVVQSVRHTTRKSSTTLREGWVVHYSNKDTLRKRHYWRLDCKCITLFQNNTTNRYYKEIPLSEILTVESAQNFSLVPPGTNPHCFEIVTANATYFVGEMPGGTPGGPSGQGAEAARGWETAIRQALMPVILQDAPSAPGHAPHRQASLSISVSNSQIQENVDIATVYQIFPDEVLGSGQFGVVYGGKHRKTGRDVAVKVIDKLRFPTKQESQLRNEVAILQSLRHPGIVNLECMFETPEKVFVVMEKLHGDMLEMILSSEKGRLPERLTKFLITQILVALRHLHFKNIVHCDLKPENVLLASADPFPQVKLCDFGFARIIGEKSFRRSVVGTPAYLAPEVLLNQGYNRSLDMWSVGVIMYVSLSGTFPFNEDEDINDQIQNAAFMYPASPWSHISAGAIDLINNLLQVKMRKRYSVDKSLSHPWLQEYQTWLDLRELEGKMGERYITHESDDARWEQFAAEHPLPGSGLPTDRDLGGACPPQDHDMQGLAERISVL

[2] = target: T2, Serine/threonine-protein kinase D3 (Homo sapiens) (UniProt O94806); details: at 0.1 µM
T2 sequence (whole entry): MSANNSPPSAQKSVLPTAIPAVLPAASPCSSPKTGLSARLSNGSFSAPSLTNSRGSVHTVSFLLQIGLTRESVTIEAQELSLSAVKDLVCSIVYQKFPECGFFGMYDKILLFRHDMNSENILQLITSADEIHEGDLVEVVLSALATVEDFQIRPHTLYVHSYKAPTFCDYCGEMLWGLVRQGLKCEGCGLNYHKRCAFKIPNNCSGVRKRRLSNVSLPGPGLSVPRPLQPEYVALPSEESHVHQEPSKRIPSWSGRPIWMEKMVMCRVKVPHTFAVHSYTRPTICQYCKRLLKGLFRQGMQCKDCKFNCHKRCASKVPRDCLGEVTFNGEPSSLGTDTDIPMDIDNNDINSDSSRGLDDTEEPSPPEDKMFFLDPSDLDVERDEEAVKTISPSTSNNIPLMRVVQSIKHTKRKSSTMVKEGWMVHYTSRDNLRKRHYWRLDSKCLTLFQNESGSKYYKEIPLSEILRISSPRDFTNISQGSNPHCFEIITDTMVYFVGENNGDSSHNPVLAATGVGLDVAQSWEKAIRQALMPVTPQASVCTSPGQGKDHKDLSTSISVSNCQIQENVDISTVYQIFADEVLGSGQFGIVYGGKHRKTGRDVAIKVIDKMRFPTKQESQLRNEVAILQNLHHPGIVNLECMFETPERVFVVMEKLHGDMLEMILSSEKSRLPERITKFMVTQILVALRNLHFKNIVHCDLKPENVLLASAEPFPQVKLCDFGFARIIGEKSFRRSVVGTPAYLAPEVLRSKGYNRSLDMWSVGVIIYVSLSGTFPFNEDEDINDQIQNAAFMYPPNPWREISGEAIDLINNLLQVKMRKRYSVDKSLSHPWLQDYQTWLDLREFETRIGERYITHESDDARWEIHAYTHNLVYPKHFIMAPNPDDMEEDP

[3] = target: T2, Serine/threonine-protein kinase D3 (Homo sapiens); details: at 1 µM
[4] = target: T3, cGMP-dependent protein kinase 1 (Homo sapiens) (UniProt Q13976); details: at 0.1 µM
T3 sequence (whole entry): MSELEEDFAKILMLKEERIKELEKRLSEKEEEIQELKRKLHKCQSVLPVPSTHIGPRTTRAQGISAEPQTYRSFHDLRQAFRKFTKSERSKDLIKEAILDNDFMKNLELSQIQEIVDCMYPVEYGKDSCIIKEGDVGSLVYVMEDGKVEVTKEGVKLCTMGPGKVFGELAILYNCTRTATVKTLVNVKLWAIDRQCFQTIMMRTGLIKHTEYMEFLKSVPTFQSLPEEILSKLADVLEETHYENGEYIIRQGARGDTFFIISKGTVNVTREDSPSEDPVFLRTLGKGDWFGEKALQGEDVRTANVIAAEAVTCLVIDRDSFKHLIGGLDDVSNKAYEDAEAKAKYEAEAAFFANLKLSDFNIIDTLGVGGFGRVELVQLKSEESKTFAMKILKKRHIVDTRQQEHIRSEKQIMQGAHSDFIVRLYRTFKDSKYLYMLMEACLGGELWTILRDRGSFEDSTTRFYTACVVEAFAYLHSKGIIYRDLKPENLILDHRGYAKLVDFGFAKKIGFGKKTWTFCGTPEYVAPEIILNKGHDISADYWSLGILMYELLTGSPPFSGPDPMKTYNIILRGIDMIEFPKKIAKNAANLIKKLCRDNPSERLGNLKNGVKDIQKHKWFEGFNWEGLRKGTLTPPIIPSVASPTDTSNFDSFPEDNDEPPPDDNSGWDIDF

[5] = target: T3, cGMP-dependent protein kinase 1 (Homo sapiens); details: at 1 µM
[6] = target: T4, cGMP-dependent protein kinase 2 (Homo sapiens) (UniProt Q13237); details: at 0.1 µM
T4 sequence (whole entry): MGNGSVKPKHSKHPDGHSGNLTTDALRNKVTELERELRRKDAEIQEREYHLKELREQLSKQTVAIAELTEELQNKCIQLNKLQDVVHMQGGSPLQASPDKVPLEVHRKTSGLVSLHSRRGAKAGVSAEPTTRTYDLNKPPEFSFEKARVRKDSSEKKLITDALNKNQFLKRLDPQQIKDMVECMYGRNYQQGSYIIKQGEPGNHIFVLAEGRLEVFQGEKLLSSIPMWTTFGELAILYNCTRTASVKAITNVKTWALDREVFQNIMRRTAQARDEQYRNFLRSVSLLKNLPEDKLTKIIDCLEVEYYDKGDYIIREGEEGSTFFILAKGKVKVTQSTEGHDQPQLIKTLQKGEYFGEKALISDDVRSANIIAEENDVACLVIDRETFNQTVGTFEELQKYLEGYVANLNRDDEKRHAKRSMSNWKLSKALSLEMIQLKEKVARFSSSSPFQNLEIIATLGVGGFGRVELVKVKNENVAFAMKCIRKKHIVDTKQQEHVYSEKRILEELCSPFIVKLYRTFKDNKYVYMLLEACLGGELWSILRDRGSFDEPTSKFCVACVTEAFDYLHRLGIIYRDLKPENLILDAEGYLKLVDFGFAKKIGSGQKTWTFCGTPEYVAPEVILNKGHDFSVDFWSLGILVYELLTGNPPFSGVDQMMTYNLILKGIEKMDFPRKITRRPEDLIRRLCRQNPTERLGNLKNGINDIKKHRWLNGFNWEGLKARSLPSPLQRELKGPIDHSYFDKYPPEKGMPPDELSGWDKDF

[7] = target: T4, cGMP-dependent protein kinase 2 (Homo sapiens); details: at 1 µM
[8] = target: T5, cAMP-dependent protein kinase catalytic subunit PRKX (Homo sapiens) (UniProt P51817); details: at 0.1 µM
T5 sequence (whole entry): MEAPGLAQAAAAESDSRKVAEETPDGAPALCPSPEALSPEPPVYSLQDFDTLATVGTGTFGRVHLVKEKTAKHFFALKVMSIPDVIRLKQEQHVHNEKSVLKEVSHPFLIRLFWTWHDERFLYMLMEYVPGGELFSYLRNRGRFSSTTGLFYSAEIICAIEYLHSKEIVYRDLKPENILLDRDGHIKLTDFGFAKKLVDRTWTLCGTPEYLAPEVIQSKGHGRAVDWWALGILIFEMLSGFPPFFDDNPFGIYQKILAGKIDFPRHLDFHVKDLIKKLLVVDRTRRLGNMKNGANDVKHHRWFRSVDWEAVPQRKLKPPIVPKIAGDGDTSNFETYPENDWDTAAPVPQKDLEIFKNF

[9] = target: T5, cAMP-dependent protein kinase catalytic subunit PRKX (Homo sapiens); details: at 1 µM
[10] = target: Rho-associated protein kinase 1 (Homo sapiens) (UniProt Q13464); details: at 0.1 µM
[11] = target: Rho-associated protein kinase 1 (Homo sapiens) (UniProt Q13464); details: at 1 µM
[12] = target: Rho-associated protein kinase 2 (Homo sapiens) (UniProt O75116); details: at 0.1 µM
Sequence of Rho-associated protein kinase 2 (Homo sapiens) (O75116 whole entry, looked up): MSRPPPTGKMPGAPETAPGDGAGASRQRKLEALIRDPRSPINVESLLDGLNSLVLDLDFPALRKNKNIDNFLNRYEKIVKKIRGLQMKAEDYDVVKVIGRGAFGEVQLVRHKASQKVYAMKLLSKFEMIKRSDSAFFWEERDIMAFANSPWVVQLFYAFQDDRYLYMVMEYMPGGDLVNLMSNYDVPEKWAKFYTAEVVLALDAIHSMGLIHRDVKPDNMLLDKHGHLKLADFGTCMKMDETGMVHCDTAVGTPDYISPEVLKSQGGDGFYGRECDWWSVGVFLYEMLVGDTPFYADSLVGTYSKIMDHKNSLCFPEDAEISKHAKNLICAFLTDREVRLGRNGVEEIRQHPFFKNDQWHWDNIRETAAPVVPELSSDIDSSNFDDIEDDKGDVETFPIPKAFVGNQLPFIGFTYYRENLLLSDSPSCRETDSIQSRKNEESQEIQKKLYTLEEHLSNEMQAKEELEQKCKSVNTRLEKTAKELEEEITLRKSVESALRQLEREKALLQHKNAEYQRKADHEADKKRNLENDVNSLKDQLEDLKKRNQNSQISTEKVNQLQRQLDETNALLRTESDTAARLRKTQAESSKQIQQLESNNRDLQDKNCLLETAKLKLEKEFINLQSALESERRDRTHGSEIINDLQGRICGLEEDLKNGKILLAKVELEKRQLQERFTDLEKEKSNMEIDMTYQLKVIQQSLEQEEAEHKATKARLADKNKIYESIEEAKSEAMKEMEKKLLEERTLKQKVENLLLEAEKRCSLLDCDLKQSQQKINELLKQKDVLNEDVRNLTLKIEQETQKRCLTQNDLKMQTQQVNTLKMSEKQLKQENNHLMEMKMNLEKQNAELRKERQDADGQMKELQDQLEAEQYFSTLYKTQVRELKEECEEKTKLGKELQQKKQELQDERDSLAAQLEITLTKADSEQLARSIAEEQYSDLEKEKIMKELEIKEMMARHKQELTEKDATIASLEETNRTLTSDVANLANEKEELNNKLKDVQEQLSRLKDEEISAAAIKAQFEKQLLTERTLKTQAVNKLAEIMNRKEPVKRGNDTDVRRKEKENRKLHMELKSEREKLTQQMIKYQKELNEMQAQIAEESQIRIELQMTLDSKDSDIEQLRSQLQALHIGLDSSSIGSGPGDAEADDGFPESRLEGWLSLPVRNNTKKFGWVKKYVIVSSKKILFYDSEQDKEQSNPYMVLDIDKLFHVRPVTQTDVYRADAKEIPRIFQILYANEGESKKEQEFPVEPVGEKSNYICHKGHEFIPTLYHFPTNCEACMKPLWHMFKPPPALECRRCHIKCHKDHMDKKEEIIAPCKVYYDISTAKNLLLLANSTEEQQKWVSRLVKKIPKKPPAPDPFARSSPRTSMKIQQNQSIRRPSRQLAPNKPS

[13] = target: Rho-associated protein kinase 2 (Homo sapiens) (UniProt O75116); details: at 1 µM
[14] = target: Ribosomal protein S6 kinase alpha-1 (Homo sapiens) (UniProt Q15418); details: at 0.1 µM
Sequence of Ribosomal protein S6 kinase alpha-1 (Homo sapiens) (Q15418 whole entry): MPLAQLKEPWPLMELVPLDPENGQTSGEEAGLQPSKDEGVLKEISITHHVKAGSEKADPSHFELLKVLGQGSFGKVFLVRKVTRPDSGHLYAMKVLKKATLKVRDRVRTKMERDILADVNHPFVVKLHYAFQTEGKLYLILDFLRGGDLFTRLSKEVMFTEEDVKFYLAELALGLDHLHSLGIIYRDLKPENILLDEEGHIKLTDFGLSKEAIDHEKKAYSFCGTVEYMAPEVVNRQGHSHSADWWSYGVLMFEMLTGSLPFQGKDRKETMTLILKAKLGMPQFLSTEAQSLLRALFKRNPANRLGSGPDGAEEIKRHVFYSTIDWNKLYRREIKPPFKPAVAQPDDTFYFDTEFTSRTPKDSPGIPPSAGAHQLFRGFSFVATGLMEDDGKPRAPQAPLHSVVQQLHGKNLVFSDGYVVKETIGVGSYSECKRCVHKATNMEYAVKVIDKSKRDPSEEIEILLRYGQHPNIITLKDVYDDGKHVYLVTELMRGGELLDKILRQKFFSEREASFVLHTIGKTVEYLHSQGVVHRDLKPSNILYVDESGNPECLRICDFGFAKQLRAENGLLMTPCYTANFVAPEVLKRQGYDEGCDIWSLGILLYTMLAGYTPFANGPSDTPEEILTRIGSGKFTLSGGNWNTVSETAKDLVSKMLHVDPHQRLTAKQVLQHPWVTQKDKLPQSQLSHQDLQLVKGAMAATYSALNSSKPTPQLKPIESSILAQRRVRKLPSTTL

[15] = target: Ribosomal protein S6 kinase alpha-1 (Homo sapiens) (UniProt Q15418); details: at 1 µM
[16] = target: Ribosomal protein S6 kinase alpha-3 (Homo sapiens) (UniProt P51812); details: at 0.1 µM
Sequence of Ribosomal protein S6 kinase alpha-3 (Homo sapiens) (P51812 whole entry): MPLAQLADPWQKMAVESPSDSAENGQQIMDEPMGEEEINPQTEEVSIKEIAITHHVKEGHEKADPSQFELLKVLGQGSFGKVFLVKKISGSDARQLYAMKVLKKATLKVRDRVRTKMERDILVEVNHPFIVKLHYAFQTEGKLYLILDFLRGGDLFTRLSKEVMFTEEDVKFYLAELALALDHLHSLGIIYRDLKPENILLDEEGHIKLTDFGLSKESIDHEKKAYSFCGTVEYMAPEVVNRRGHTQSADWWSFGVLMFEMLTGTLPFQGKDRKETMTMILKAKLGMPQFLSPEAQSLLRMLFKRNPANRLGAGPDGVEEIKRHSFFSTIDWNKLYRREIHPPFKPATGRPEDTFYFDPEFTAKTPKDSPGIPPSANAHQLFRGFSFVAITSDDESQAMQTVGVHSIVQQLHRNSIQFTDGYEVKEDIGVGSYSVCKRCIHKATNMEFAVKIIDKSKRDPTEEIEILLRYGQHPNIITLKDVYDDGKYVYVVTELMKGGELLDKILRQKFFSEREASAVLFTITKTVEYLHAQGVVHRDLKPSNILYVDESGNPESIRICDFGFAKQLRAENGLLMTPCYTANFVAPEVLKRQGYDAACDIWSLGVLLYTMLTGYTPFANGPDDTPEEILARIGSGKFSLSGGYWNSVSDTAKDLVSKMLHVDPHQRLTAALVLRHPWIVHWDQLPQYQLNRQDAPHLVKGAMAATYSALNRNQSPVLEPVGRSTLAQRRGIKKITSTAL

[17] = target: Ribosomal protein S6 kinase alpha-3 (Homo sapiens) (UniProt P51812); details: at 1 µM
[18] = target: Ribosomal protein S6 kinase alpha-2 (Homo sapiens) (UniProt Q15349); details: at 0.1 µM
Sequence of Ribosomal protein S6 kinase alpha-2 (Homo sapiens) (Q15349 whole entry): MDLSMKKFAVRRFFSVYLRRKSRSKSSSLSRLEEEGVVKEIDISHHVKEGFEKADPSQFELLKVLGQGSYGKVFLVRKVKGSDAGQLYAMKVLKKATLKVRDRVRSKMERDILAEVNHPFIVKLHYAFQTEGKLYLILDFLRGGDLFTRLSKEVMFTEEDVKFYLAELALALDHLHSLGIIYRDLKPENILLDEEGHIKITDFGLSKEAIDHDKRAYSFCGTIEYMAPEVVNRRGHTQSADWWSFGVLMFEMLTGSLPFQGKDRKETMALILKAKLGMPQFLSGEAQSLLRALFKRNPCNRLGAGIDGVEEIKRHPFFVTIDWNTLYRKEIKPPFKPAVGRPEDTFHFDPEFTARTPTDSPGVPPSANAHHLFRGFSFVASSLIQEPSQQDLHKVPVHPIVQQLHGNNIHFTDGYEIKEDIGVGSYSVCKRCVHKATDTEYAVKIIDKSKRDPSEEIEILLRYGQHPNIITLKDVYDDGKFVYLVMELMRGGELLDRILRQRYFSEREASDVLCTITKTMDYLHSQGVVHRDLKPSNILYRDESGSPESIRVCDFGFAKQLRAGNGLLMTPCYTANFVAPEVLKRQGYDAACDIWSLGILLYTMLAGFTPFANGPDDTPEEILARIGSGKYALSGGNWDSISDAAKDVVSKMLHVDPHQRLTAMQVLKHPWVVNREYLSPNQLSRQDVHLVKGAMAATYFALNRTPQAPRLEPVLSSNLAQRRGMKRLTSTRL

[19] = target: Ribosomal protein S6 kinase alpha-2 (Homo sapiens) (UniProt Q15349); details: at 1 µM
[20] = target: Ribosomal protein S6 kinase alpha-6 (Homo sapiens) (UniProt Q9UK32); details: at 0.1 µM;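 further: reported value is the mean inhibition of RSK4, from the GSK PKIS kinase inhibitor screen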
Sequence of Ribosomal protein S6 kinase alpha-6 (Homo sapiens) (Q9UK32 whole entry): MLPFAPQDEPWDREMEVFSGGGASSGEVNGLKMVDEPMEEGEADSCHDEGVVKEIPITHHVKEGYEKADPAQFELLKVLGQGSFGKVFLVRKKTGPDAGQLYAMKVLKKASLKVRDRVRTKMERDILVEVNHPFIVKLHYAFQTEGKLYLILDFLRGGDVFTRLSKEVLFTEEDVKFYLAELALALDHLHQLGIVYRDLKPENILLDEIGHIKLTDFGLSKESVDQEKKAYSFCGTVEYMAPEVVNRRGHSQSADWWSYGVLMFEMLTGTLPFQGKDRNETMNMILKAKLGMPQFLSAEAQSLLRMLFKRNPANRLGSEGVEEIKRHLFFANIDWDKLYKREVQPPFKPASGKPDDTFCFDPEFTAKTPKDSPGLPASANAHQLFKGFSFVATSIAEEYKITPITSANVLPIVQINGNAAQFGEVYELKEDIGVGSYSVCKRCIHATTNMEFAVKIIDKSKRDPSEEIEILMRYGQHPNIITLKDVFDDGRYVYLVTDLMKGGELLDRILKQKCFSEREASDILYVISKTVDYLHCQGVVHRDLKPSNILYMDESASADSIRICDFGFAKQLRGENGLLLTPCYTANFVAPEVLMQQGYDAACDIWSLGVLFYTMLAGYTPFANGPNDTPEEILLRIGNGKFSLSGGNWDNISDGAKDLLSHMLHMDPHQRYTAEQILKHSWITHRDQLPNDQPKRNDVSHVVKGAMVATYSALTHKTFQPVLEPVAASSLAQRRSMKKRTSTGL

| SMILES | inhibition [1] | inhibition [2] | inhibition [3] | inhibition [4] | inhibition [5] | inhibition [6] | inhibition [7] | inhibition [8] | inhibition [9] | inhibition [10] | inhibition [11] | inhibition [12] | inhibition [13] | inhibition [14] | inhibition [15] | inhibition [16] | inhibition [17] | inhibition [18] | inhibition [19] | inhibition [20] |
| --- | --- | --- | --- | --- | --- | --- | --- | --- | --- | --- | --- | --- | --- | --- | --- | --- | --- | --- | --- | --- |
| N#Cc1ccc2c(-c3ccnc(NC4CC4)n3)c(-c3ccc(F)cc3)nn2c1 | 44.2% | 6.5% | 41.7% | 1.2% | -0.35% | 0.69% | -1.36% | 1.65% | 0.23% | 0.62% | 0.26% | 0.99% | 0.79% | 0.57% | 0.36% | 0.08% | 0.42% | 1.03% | 1.48% | 1.23% |
| Cc1c2ccc(N(C)c3ccnc(Nc4cccc(S(N)(=O)=O)c4)n3)cc2nn1C | 0.98% | 2.69% | 2.71% | 3.15% | 5.31% | 2.54% | 4.29% | 2.29% | 1.21% | 1.12% | 1.97% | 2.24% | 2.37% | 2% | 3.33% | 1.97% | 3.86% | 3.56% | 5.15% | 2.42% |
| Nc1ncnc2occ(-c3ccc(NC(=O)Nc4cc(C(F)(F)F)ccc4F)cc3)c12 | 1.3% and 0.14% | 2.15% and -1.96% | 1.95% and -2.28% | 2.47% and 0.31% | 1.42% and 0.75% | 1.4% and 0.27% | 2.16% and 1.02% | 0.81% and 0.1% | -1.13% and -0.05% | 1.07% and 0.31% | 10.2% and 6.77% | 7.01% and 2.27% | 40% and 27.8% | 9.06% and 4.67% | 46.6% and 34.2% | 3.22% and 1.04% | 22.5% and 15.8% | 9.18% and 5.3% | 51.1% and 37.7% | -2.74% and 0.37% |
